Here are results for 23 molecules from PubChem BioAssay (EPA / NIEHS).

Activity calls are given as the source filed them. Rule for the calls: active = hit-call score of the fitted dose curve at least 0.9, where 1 is the maximum; inactive = score below 0.9.

For orientation: AC50 means the midpoint of the concentration-response curve, whichever way the signal moves.

Common to all, as to details: mRNA level, 48 h; actives raise or lower the signal
Read-out in experiment [1]: Interleukin 6 (IL6), IL6 (gene 3569)
As to the kind of experiment: LTEA_HepaRG_IL6: Life Technologies and Expression Analysis (LTEA) Assay for Interleukin 6 (IL6) using HepaRG (AID 2283509). The procedure, abridged: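 HepaRG, ~100,000 cells/well, 48 h pre-culture; serum-free induction medium; cmpd 8-pt half-log from 100 uM, 0.5% DMSO, duplicate, 48 h. Lysis in RLT, TaqMan qRT-PCR; gain or loss vs DMSO.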

Read-out in experiment [2]: Interleukin 6 Receptor (IL6R), IL6R (gene 3570)
The experiment can be described thus: LTEA_HepaRG_IL6R: Life Technologies and Expression Analysis (LTEA) Assay for Interleukin 6 Receptor (IL6R) using HepaRG (AID 2283510).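 For AC50: differentiated human HepaRG liver cells in serum-free induction medium; TaqMan qRT-PCR signal normalized to ACTB GAPDH and POLR2A housekeeping genes.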 The essentials:
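Readout is IL6R transcript level by TaqMan qRT-PCR, normalized to three housekeeping genes and fitted bidirectionally against 0.5% DMSO controls. Human HepaRG cells received chemicals for 48 h in serum-free induction medium, highest concentration 100 uM.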

Read-out in experiment [3]: Potassium channel subfamily K member 1 (KCNK1), KCNK1 (gene 3775)
As to the kind of experiment: LTEA_HepaRG_KCNK1: Life Technologies and Expression Analysis (LTEA) Assay for Potassium channel subfamily K member 1 (KCNK1) using HepaRG (AID 2283511). The procedure, abridged:
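Gain or loss of KCNK1 mRNA is the read-out, quantified by qRT-PCR against three housekeeping genes after 48 h chemical treatment of human HepaRG liver cells. Concentrations ran from 100 uM downward in half-log steps, vehicle 0.5% DMSO.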

Read-out in experiment [4]: Keratin 19 (KRT19), KRT19 (gene 3880)
The experiment can be described thus: LTEA_HepaRG_KRT19: Life Technologies and Expression Analysis (LTEA) Assay for Keratin 19 (KRT19) using HepaRG (AID 2283512). The procedure, abridged: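 Differentiated HepaRG cells in serum-free induction medium, exposed 48 h in duplicate to 8 half-log concentrations up to 100 uM in 0.5% DMSO. KRT19 mRNA by qRT-PCR, normalized to ACTB, GAPDH, POLR2A; bidirectional fit vs DMSO.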

Read-out in experiment [5]: JUN Transcription Factor, JUN (gene 3725)
The experiment can be described thus: LTEA_HepaRG_JUN: Life Technologies and Expression Analysis (LTEA) Assay for JUN Transcription Factor using HepaRG (AID 2283513). The essentials:
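Cells plated 48 h, medium switched to serum-free induction medium, then dosed 48 h (100 uM top, half-log dilutions, 0.5% DMSO). RNA isolated; JUN measured by qRT-PCR against three housekeeping genes; gain or loss fitted relative to DMSO.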

Read-out in experiment [6]: Lipase C (LIPC), LIPC (gene 3990)
As to the kind of experiment: LTEA_HepaRG_LIPC: Life Technologies and Expression Analysis (LTEA) Assay for Lipase C (LIPC) using HepaRG (AID 2283514). The procedure, abridged:
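Read-out is LIPC transcript level by TaqMan qRT-PCR, normalized to three housekeeping genes, after 48 h chemical treatment of human HepaRG liver cells. Curves span eight concentrations topping at 100 uM; activity in either direction scored relative to 0.5% DMSO.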

Read-out in experiment [7]: Lipoprotein lipase (LPL), LPL (gene 4023)
As to the kind of experiment: LTEA_HepaRG_LPL: Life Technologies and Expression Analysis (LTEA) Assay for Lipoprotein lipase (LPL) using HepaRG (AID 2283515). The procedure, abridged: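 Read-out is LPL transcript level by qRT-PCR, normalized to three housekeeping genes and fitted bidirectionally against the DMSO control. Human HepaRG cells received chemicals for 48 h at up to 100 uM.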

Read-out in experiment [8]: MicroRNA 122 (MIR122), gene 406906
As to the kind of experiment: LTEA_HepaRG_MIR122: Life Technologies and Expression Analysis (LTEA) Assay for MicroRNA 122 (MIR122) using HepaRG (AID 2283516). Note: the transcript read is the microRNA miR-122. The essentials:
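HepaRG plated 48 h, switched to serum-free induction medium, then treated in duplicate for 48 h (100 uM top, half-log steps, 0.5% DMSO vehicle). RNA isolated, qRT-PCR performed, concentration-response fitted both directions relative to DMSO.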

Read-out in experiment [9]: matrix metalloproteinase-10 (MMP10), MMP10 (gene 4319)
As to the kind of experiment: LTEA_HepaRG_MMP10: Life Technologies and Expression Analysis (LTEA) Assay for matrix metalloproteinase-10 (MMP10) using HepaRG (AID 2283517). The procedure, abridged: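 Gain or loss of MMP10 mRNA is fitted relative to the 0.5% DMSO vehicle. The human hepatic line HepaRG receives a 48-hour serum-free exposure, in duplicate, with a maximum concentration of 100 uM.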

Read-out in a further experiment: MYC, MYC (gene 4609)
As to the kind of experiment: LTEA_HepaRG_MYC: Life Technologies and Expression Analysis (LTEA) Assay for MYC using HepaRG (AID 2283518). The essentials: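 Differentiated HepaRG cells exposed 48 h in serum-free induction medium to 8 concentrations (top 100 uM, half-log steps; 0.5% DMSO), duplicate. MYC mRNA measured by Fluidigm qRT-PCR, normalized to ACTB, GAPDH, POLR2A; bidirectional fit versus DMSO.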

With `c1cc(-c2ccncc2)ccn1`, the result in experiment [1], in [2], in [3], in experiment [4], in [5] and in experiment [6] was inactive. For the same molecule, the result in experiment [7], in [8] and in experiment [9] was inactive.
Turning to `Cc1ccc(N(C)C)cc1`, the call in [1], in [2], in experiment [3], in experiment [4], in experiment [5] and in experiment [6] was inactive. The outcome in [7] is “inactive”; in experiment [8], “inactive”; in [9], “inactive”; with MYC, MYC (gene 4609) it was “inactive”.
In the case of `NC(=O)Cn1c(=O)cc(CCN2CCN(c3nccc4sccc34)CC2)c2ccc(F)cc21`, the molecule was called inactive in [1], in [2], in experiment [3], in experiment [4], in experiment [5] and in [8]. The outcome was “inactive” in experiment [9] and “inactive” with MYC, MYC (gene 4609). For the same molecule, the AC50 in [6] and in experiment [7] was 50 µM (active) each time.
On to `CC(CO)OC(C)CO` (stereo unspecified) (tested in a mixture with another compound), for which the call in experiment [1], in experiment [2], in experiment [3], in experiment [4], in experiment [5] and in experiment [6] was inactive. Also, the outcome was “inactive” in experiment [7]; “inactive” in [8]; “inactive” in experiment [9]; “inactive” with MYC, MYC (gene 4609).
For `CCCCCCOCCO`, the call in experiment [1], in experiment [2], in [3], in experiment [4], in experiment [5] and in [6] was inactive. The outcome in experiment [7] is “inactive”; in experiment [8] it was “inactive”; in experiment [9], “inactive”; with MYC, MYC (gene 4609) it was “inactive”.
Turning to `CCOc1ccc2c(c1)C(C)=CC(C)(C)N2`, the call in experiment [1], in [3], in experiment [4], in experiment [5], in experiment [6] and in experiment [8] was inactive. Besides, the outcome was “inactive” in experiment [9] and “inactive” with MYC, MYC (gene 4609). Also, the figures for the AC50 in [2] and in experiment [7] were 76.9 µM (active) and 50 µM (active), respectively.
Take `CC(C)c1ccc(C(=O)N=C(N)N)cc1S(C)(=O)=O`: the outcome in [1] and in experiment [4] was inactive. In addition, the AC50 in experiment [2] is 0.276 µM (active); in experiment [3], 0.377 µM (active); in experiment [5], 0.395 µM (active); in experiment [7], 0.31 µM (active); in [8], 0.334 µM (active); in experiment [9] it was 67.9 µM (active). Also, the AC50 with MYC, MYC (gene 4609) was 0.343 µM (active).
In the case of `Cc1ccc(C)c(C)c1`, the molecule was called inactive in experiment [1], in [2], in experiment [3], in [4], in experiment [5] and in experiment [6]. Also, the outcome in [7] is “inactive”; in experiment [8], “inactive”; in experiment [9], “inactive”; with MYC, MYC (gene 4609) it was “inactive”.
Turning to `Nc1ccccc1N`, the molecule was classed as inactive in experiment [1], in [3], in [5] and in experiment [9]. For the same molecule, the AC50 was 72.3 µM (active) in [2]; 3.62 µM (active) in [4]; 50 µM (active) in experiment [7]; 71.4 µM (active) in [8]; 7.08 µM (active) in the experiment with MYC, MYC (gene 4609).
On to `C[C@]12C=CC(=O)C=C1CC[C@@H]1[C@@H]2C(=O)C[C@@]2(C)[C@H]1CC[C@]2(O)C(=O)CO`, for which the result in experiment [1], in experiment [2], in [3], in experiment [4], in experiment [6] and in [7] was inactive. Moreover, the molecule was classed as inactive in experiment [8] and in experiment [9].
`CCCCC(CC)COC(=O)CC(C(=O)OCC(CC)CCCC)S(=O)(=O)O` (stereo unspecified): the AC50 was 91.4 µM (active) in experiment [1]; 77.6 µM (active) in [5]; 82.1 µM (active) in experiment [7]; 85 µM (active) in the experiment with MYC, MYC (gene 4609). Also, the result in [2], in experiment [3], in experiment [4], in experiment [8] and in experiment [9] was inactive.
On to `CCOC(=O)CCC(=O)OCC`, for which the result in experiment [2], in experiment [3], in experiment [4], in experiment [5], in [6] and in [8] was inactive. For the same molecule, the outcome is “inactive” in experiment [9] and “inactive” with MYC, MYC (gene 4609). Also, the AC50 in experiment [7] was 85 µM (active).
In the case of `NS(=O)(=O)c1cc2c(cc1Cl)NCNS2(=O)=O`, the call in [1], in experiment [2], in experiment [3], in [4], in experiment [5] and in [7] was inactive. Also, the outcome in experiment [8] is “inactive”; in experiment [9], “inactive”; in the experiment with MYC, MYC (gene 4609), “inactive”.
As to `CC(=O)OC/C=C(\C)CCC=C(C)C`, the call in experiment [1], in experiment [2], in experiment [3], in [4], in [5] and in [7] was inactive. Besides, the outcome is “inactive” in experiment [8]; “inactive” in [9]; “inactive” with MYC, MYC (gene 4609).
Regarding `Nc1nc(N)c2nc(CNc3ccc(C(=O)N[C@@H](CCC(=O)O)C(=O)O)cc3)cnc2n1`, the call in experiment [1], in experiment [2], in [3], in [4], in experiment [5] and in [7] was inactive. Moreover, the outcome in experiment [8] is “inactive”; in experiment [9] it was “inactive”; in the experiment with MYC, MYC (gene 4609) it was “inactive”.
For the molecule `Cc1cccc(Nc2cc(Cl)nc(SCC(=O)O)n2)c1C`, the result in experiment [1], in [2], in [3], in experiment [4], in experiment [5] and in experiment [7] was inactive. The outcome was “inactive” in experiment [8]; “inactive” in experiment [9]; “inactive” with MYC, MYC (gene 4609).
For the molecule `CCc1c(C(=O)NN2CCCCC2)nn(-c2ccc(Cl)cc2Cl)c1-c1ccc(Br)cc1`, the AC50 in [1] is 76.5 µM (active); in experiment [2], 89.1 µM (active); in experiment [3], 58.6 µM (active); in [4], 50 µM (active); in experiment [5], 50 µM (active); in [7], 4.13 µM (active). Besides, the AC50 in experiment [8] is 29.8 µM (active); in [9] it was 33.2 µM (active); with MYC, MYC (gene 4609) it was 50 µM (active).
On to `C=CCc1ccc(O)c(OC)c1`, for which the molecule was classed as inactive in [2], in experiment [3], in experiment [4], in [5], in experiment [6] and in experiment [7]. Also, the outcome is “inactive” in experiment [8]; “inactive” in experiment [9]; “inactive” with MYC, MYC (gene 4609).
As to `CC1(C)CC(N=C=O)CC(C)(CN=C=O)C1` (stereo unspecified), the result in experiment [1], in [2], in [3], in experiment [4], in experiment [5] and in [7] was inactive. The outcome in [8] is “inactive”; in [9], “inactive”; with MYC, MYC (gene 4609) it was “inactive”.
As to `Oc1ccc2ccccc2c1N=Nc1ccccc1`, the AC50 in experiment [2] was 15.7 µM (active); in experiment [4], 3.66 µM (active); in experiment [6], 11.8 µM (active); in experiment [7], 1.7 µM (active); in [8] it was 9.92 µM (active); with MYC, MYC (gene 4609), 6.08 µM (active). The result in [3], in experiment [5] and in experiment [9] was inactive.
For `Nc1ccc(S(=O)(=O)c2ccc(N)cc2)cc1`, the outcome in experiment [2], in experiment [3], in [4], in experiment [5], in experiment [6] and in experiment [7] was inactive. Further, the outcome in [8] is “inactive”; in [9] it was “inactive”; with MYC, MYC (gene 4609) it was “inactive”.
Consider `COCCOCCOC`, for which the result in experiment [1], in [2], in experiment [3], in experiment [4], in experiment [8] and in experiment [9] was inactive. Further, the AC50 in experiment [5] is 0.582 µM (active); in [7], 1.21 µM (active); with MYC, MYC (gene 4609), 0.966 µM (active).
As to `O=c1c(O)c(-c2ccc(O)c(O)c2)oc2cc(O)cc(O)c12`, the call in experiment [1], in [2], in [4], in experiment [5], in experiment [7] and in experiment [8] was inactive. Besides, the outcome in [9] was “inactive”; with MYC, MYC (gene 4609), “inactive”.
